TPT1 inh – Candida albicans TPT1 enzyme inhibitors, primary screen, biochemical, fluorescence polarization | tRNA 2'-phosphotransferase TPT1 (Candida albicans SC5314) | recombinant caTPT1, FP RNA substrate dephosphorylation | inhibition, % at 5 µM | 0.81% of 300,000 active | AID 1962, 2009;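 active means inhibition above the mean of all tested compounds plus 3 SD, set per screening campaign, cut at about 24% in these data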;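 further: plate controls were DMSO alone for no effect and ferristatin control at 100 nM for full effect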
ZTA DNA inh – blocks Epstein-Barr virus ZTA, an EBNA-1 counter-screen; ZTA-DNA binding, fluorescence polarization; inhibition, % at 11 µM; 0.15% of 320,000 active; AID 2234; in the data active means inhibition above about 33%
NR3A LBD binder – binders of NR3A ligand-binding domain, primary screen, biophysical, differential scanning fluorimetry, uHTS; Glutamate receptor ionotropic, NMDA 3A (GRIN3A) ligand-binding domain; NR3A LBD differential scanning fluorimetry, Tm shift; 0% = protein alone, 100% = glycine-bound protein; Tm shift relative to glycine control, % at 25 µM; 2.5% of 340,000 active; AID 1259313, 2017;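 active means melting temperature shift of at least 10% of the positive control shift, at one fixed dose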
Rpn11 inh – Rpn11 (PSMD14) deubiquitinase inhibitors, primary screen, biochemical, fluorescence polarization, uHTS. human 26S proteasome, Ub4-pepOG fluorescence polarization; 20S core pre-blocked with epoxomicin. AID 588493, 2011. 26S proteasome non-ATPase regulatory subunit 14 (Homo sapiens), O00487. 0.59% of 360,000 active. inhibition, % at 20 µM;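 active means inhibition at 20 µM, scaled to each plate's controls, above about 33%, limit read from the data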
Target sequence (O00487 whole entry, looked up): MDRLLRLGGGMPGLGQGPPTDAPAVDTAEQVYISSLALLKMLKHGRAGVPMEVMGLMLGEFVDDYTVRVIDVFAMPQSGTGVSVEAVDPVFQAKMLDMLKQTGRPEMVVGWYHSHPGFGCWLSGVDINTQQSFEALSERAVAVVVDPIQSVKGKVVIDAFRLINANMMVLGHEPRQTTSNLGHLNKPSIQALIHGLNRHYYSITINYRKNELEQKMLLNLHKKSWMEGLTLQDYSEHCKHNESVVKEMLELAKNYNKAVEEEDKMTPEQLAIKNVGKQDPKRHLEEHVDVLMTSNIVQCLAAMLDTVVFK
EBNA-1 inh – EBNA-1 DNA-binding inhibitors, primary screen, biochemical, fluorescence polarization | inhibition, % at 14.8 µM | 0.34% of 300,000 active | AID 1950, 2009; in the data active means inhibition above about 28%
dFosB activator – activators of delta FosB homodimer, primary screen, biochemical, fluorescence polarization, TAMRA-CDK5 oligo, single point. purified delta FosB; percent of positive-control signal above neutral wells. Protein FosB (Mus musculus), P13346. AID 493131, 2011. 0.99% of 340,000 active. activation, % at 25 µM;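 active means mean activation above about 17%, with every replicate also reaching it, limit read from the data, passing the limit was not always enough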
* marks the source's active call; other numbers are inactive results; nt = no result shown. Most compounds without a hit are left out; they make up all but 4.5% or so of the library.

SMILES | TPT1 inh | ZTA DNA inh | NR3A LBD binder | Rpn11 inh | EBNA-1 inh | dFosB activator
CCc1ccc(CNC(=O)c2ccc(OC)c(OC3CCN(C(C)C)CC3)c2)nc1 | -0.7 | 2.9 | 13.1* | -7.8 | 2.5 | -5.1
O=C(COc1ccc(Cl)cc1)Nc1ccc(C(=O)O)cc1NC(=O)COc1ccc(Cl)cc1 | -0.1 | 3.1 | 10.2* | 5.0 | 13.6 | -6.8
COc1ccc(/C=C2\SC(=S)N(CCCC(=O)Nc3ccc(O)cc3)C2=O)cc1 | -0.7 | -5.4 | 5.1 | 0.2 | -21.3 | -4.7
Cn1c(=O)oc2cc(S(=O)(=O)CCC(=O)Nc3ccccc3)ccc21 | -0.7 | -0.8 | -0.9 | 2.4 | 6.7 | 2.7
Cc1ccccc1OCCC(=O)Nc1ccccc1C(=O)NC1CC1 | -0.2 | -12.4 | -0.4 | -4.6 | -10.6 | 10.5
COc1ccc(C=NOCC(=O)OCC(=O)Nc2ccc(OC)cc2)cc1 | nt | nt | 41.7* | -3.6 | nt | -4.0
CC(C)(C)NS(=O)(=O)c1ccc2nc(NC(=O)c3ccc(N4C(=O)CCC4=O)cc3)sc2c1 | 3.1 | 6.9 | 0.5 | -2.4 | -2.2 | -0.6
O=C(c1ccc2nccnc2c1)N1CCCC(N2CCN(c3ccc(F)cc3)CC2)C1 (stereo unspecified) | 3.1 | -0.2 | 0.4 | -3.1 | -19.5 | -2.6
CC(C)(C)NC(=O)CN(Cc1ccc2c(c1)OCO2)C(=O)CNC(=O)c1cccs1 | 5.3 | -0.3 | nt | nt | -16.6 | nt
CC(=O)Nc1ccc(S(=O)(=O)Nc2nc3ccccc3nc2Nc2ccc(C(=O)O)c(O)c2)cc1 | nt | nt | 24.2* | -51.3 | nt | -6.5
N#Cc1ccccc1N/C=C/C(=O)c1ccc(Cl)cc1 | -2.3 | 2.7 | 35.8* | 0.6 | 0.6 | nt
Fc1cccc(Nc2ncnc3sc4c(c23)CCC4)c1 | 2.3 | -3.0 | 12.7* | -2.4 | -7.8 | 0.6
COCCN(C(=S)Nc1ccc(OC)c(Cl)c1)C1CCN(C(C)C)CC1 | 2.0 | 18.2 | 7.1 | -1.3 | -3.9 | -1.8
O=C(NC(Cc1c[nH]c2ccccc12)c1nnc2n1CCCCC2)c1ccccc1Cl (stereo unspecified) | 0.0 | -6.2 | 11.2* | -4.1 | 11.1 | -8.1
O=C(Nc1cccnc1)c1cc2c(s1)-c1ccccc1OC2 | 3.6 | 8.6 | 35.2* | -6.8 | -12.4 | 0.1
CCCSCCCNC(=O)Cn1c(=O)c2cccn2c2ccccc21 | -3.7 | 17.4 | 0.0 | 3.6 | 7.0 | -0.9
Cc1ccc(Nc2cc(C)c3c(O)cccc3n2)cc1C | 0.3 | -10.2 | 2.9 | 1.2 | -10.8 | 38.5*
COc1ccc(NC(=S)Nc2cc(C)[nH]n2)cc1Cl | 1.2 | -3.3 | 12.1* | -1.7 | -7.0 | -3.6
CN(CC(=O)Nc1ccc(Cl)cc1)c1ccc(S(=O)(=O)N2CCCCC2)cc1[N+](=O)[O-] | 1.8 | 0.6 | 10.8* | -3.0 | -4.3 | -1.6
Cc1ccc(-c2nnc(Nc3ccc4c(c3)OCO4)c3ccccc23)cc1S(=O)(=O)NCCO | 0.1 | -11.4 | -2.6 | -5.1 | -5.6 | -19.5
Cc1onc(-c2ccccc2)c1C(=O)N(C)CC(=O)Nc1ccc(F)c(F)c1F | nt | nt | 1.2 | -2.9 | nt | -10.1
O=C(Nc1cccc(-n2cnnn2)c1)c1cc(Cl)ccc1Cl | -4.7 | -6.3 | -3.8 | 1.7 | -5.2 | -4.2
Cc1cc(C)cc(NC(=O)CCn2c(=S)[nH]c3ccccc3c2=O)c1 | 1.7 | 18.2 | -3.4 | 0.1 | 13.3 | 30.2*
O=C(COc1ccc(/C=N/NS(=O)(=O)c2ccccc2)cc1)Nc1cccc(Cl)c1 | 2.8 | 9.5 | 16.4* | 1.4 | -0.2 | 3.9
CCOc1cc(/C=C2\CN(C)C/C(=C\c3ccc(O)c(OCC)c3)C2=O)ccc1O | 4.8 | 9.5 | -1.8 | 1.1 | 4.3 | -4.5
Cc1cccc2sc(N(CCN(C)C)C(=O)c3cc(Cl)sc3Cl)nc12 | 0.5 | 6.3 | 10.7* | -12.0 | -4.1 | -2.5
CC(C)Nc1ccc(Nc2ccnc3cc4ccccc4cc23)cc1 | 2.3 | -16.2 | -6.3 | -20.9 | -0.6 | 67.6*
Fc1c(F)c(C(F)(F)F)c(F)c(F)c1N/N=C\c1cccs1 | 0.2 | -10.9 | 22.4* | 4.5 | -2.8 | 2.8

Compound activity (PubChem BioAssay)
